# HP1b binding inh: HTS for Inhibitors of HP1-beta Chromodomain Interactions with Methylated Histone Tails; Chromobox protein homolog 1 (Homo sapiens), P83916; AlphaScreen HP1-beta / biotin-H3K9me3 peptide binding; Potency, µM (titrated, usually from 114 µM), without a hit: at the highest dose activity change, negative = inhibition, actives largely listed as inhibitors; AID 540317, 2011; actives 0.56% (n = 390,000); also: nearly all actives have a fitted effect of over 70% in size
# Target sequence (P83916 whole entry, looked up): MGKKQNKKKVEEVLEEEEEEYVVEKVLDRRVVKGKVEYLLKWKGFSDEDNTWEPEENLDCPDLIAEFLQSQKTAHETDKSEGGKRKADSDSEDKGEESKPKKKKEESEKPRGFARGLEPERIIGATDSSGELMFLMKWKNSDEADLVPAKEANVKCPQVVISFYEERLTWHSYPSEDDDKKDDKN
#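 Compound inhibition of the preformed complex between 50 nM HP1-beta and 50 nM biotinylated H3K9me3 peptide was read by AlphaScreen. Buffer was PBS pH 7.4 with 0.01% Tween-20. Incubations ran 30 min at room temperature, with 10 ug/mL donor/acceptor beads.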
# JMJD2A Tudor: qHTS Assay for Inhibitors of JMJD2A-Tudor Domain; Lysine-specific demethylase 4A (Homo sapiens), O75164; AlphaScreen JMJD2A-Tudor / H3K4me3 peptide binding; Potency, µM (doses to about 114 µM), for inactives: top-dose activity change, negative = inhibition, hits mostly inhibitors; actives 4.4% (n = 390,000); AID 504339, 2011; also: % is scaled to controls: 0 for no effect and ±100 for the full control effect; nearly all actives have a fitted effect of over 50% in size
# BAZ2B block: qHTS Assay for Inhibitors of BAZ2B | Bromodomain adjacent to zinc finger domain protein 2B (Homo sapiens), Q9UIF8 | AlphaScreen BAZ2B-H3K14Ac peptide displacement | Potency, µM (series often up to 114 µM), without a hit: at the top dose activity change, negative = inhibition, hits mostly inhibitors | actives 4.4% (n = 360,000) | AID 504333, 2011; also: % is scaled to controls: 0 for no effect and ±100 for the full control effect; nearly all actives have a fitted effect of over 60% in size
#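 Compounds, titrated to a top concentration of 110 uM, were incubated 30 min at room temperature with preformed BAZ2B/acetyl-K14 H3 peptide complex (50 nM each). Proximity signal was measured by AlphaScreen after 20 min with beads.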
# L3MBTL1 inh: qHTS Assay for the Inhibitors of L3MBTL1; AlphaScreen L3MBTL1–H3K9me1 peptide binding; actives 0.66% (n = 230,000); AID 485360, 2010; Potency, µM (doses to about 57.1 µM), for inactives: top-dose activity, negative = inhibition, actives largely listed as inhibitors; Lethal(3)malignant brain tumor-like protein 1 (Homo sapiens), Q9Y468; also: % is scaled to controls: 0 for no effect and ±100 for the full control effect; nearly all actives have a fitted effect of over 60% in size
#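 L3MBTL1 (50 nM) pre-complexed 30 min with biotinylated H3(1-15)K9me1 peptide (75 nM), then compounds added for 30 min at room temperature; AlphaScreen streptavidin donor/nickel chelate acceptor beads (10 ug/mL final) read after 30 min dark incubation.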
# G9a inh: qHTS Assay for Inhibitors of Histone Lysine Methyltransferase G9a. Histone-lysine N-methyltransferase EHMT2 (Homo sapiens), Q96KQ7. G9a H3K9 monomethylation, AlphaScreen, 2 h. Potency, µM (doses to about 102 µM), without a hit: at the highest dose activity, negative = inhibition, actives largely listed as inhibitors. actives 8.8% (n = 350,000). AID 504332, 2011; also: % is scaled to controls: 0 for no effect and ±100 for the full control effect; nearly all actives have a fitted effect of over 75% in size
# Target sequence (Q96KQ7 913-1193 limits assumed): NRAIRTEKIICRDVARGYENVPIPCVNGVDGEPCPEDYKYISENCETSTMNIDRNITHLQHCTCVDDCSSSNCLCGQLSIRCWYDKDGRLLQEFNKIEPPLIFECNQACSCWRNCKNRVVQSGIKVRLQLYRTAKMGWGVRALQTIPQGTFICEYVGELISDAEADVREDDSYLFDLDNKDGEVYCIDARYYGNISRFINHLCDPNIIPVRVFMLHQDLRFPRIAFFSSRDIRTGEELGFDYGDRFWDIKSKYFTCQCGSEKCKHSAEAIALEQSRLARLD
#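 G9a (20 nM) was preincubated 15 min with compound, then reacted 2 h at room temperature with 500 nM biotin-H3K9 peptide and 20 µM SAM. Monomethyl-H3K9 detected by AlphaScreen using anti-H3K9me1 antibody.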
# * = called active by the depositor; ? = inconclusive; . = not tested or not shown; [ ] = remark or other dose. This is a sample that favours compounds with a hit; in the whole collection about 11% have one here. Calls follow the shape of the dose curve; as a rule, active = well fitted inhibition curve with a large enough effect; inconclusive = small, poorly fitted or top-dose-only effect; inactive = no such curve, though single readings can be large or run the other way. Potency is read from the fitted curve at half-maximal effect.
SMILES,HP1b binding inh,JMJD2A Tudor,BAZ2B block,L3MBTL1 inh,G9a inh
NS(=O)(=O)c1ccc(S(=O)(=O)N2CCN(c3nc(-c4cccs4)nc4ccccc34)CC2)cc1,27%,-26%,.,.,.
Cn1c(N)c(-c2ccccc2)c2ccc([N+](=O)[O-])cc2c1=O,?,?,?,.,35µM*
Cc1ccc(C(=O)C(NC(=O)c2ccco2)Nc2sc3c(c2C(N)=O)CCCC3)cc1 (stereo not given),.,.,?,-9%,13µM*
COC(=O)c1ccc(OCCCCN(C)Cc2ccccc2)cc1,?,32µM*,56µM*,0%,10µM*
Cc1c(C(=O)Nc2ccncc2)sc2nc(-c3ccc(F)cc3)cn12,44%,-13%,-3%,9%,40µM*
COC(=O)c1cc(Cl)ccc1NC(=O)Cn1c(C)cc(C)c(C#N)c1=O,29%,-3%,-2%,.,1%[59 µM]
CCCNC(=O)Cc1c(C)n(C(=O)c2ccc(Cl)cc2)c2ccc(OC)cc12,24%,-12%,1%,.,.
Cc1ccc(C(=O)N[C@@H](C)CN2C3=NC[C@H](C(C)C)N3C[C@H]2Cc2ccc(O)cc2)cc1Br,-8%,79µM*,-35%,-12%,?
CCC(C)(C)NC(=O)C(c1cccc(OC)c1OC)N(C(=O)CCC(=O)Nc1cc(C)on1)c1ccc2c(c1)OCCO2 (stereo not given),5%,-15%,-15%,.,-18%
N#Cc1ccc(C(=O)Nc2ccc(Cl)c(-c3nc4cc(Cl)ccc4o3)c2)c(F)c1,3%,-16%,?,.,3%[59 µM]
COc1ccc(CCC(=O)N2CCN(S(=O)(=O)c3cccs3)CC2)cc1,14%,-17%,2%,-2%,45µM*
Cc1cc(C(=O)NC(=S)Nc2ccccc2N2CCOCC2)ccc1[N+](=O)[O-],?,?,?,-24%,35µM*
O=C(O)C1Cc2c([nH]c3ccccc23)C(c2ccc3c(c2)OCO3)N1 (stereo not given),5%,?,-29%,0%,35µM*
Cn1c(C(=O)NCCN2CCc3ccccc3C2)cc2c(=O)n(C)c3ccccc3c21,31%,-29%,-23%,9%,45µM*
Cc1nc2nc(NCc3ccc(Br)cc3)[nH]n2c(=O)c1Cc1ccccc1,39%,-15%,-4%,.,?
CC(C)C(=O)N(c1ccc2oc(=O)sc2c1)S(=O)(=O)c1ccccc1,19%,?,-32%,.,3.2µM*
Cc1ccccc1NC(=S)NC(=O)/C=C/c1ccco1,?,?,56µM*,?,.
COc1ccc(N(CC(=O)NCCc2ccccc2)S(=O)(=O)c2ccc(OC)c(OC)c2)cc1,20%,-18%,4%,.,-7%[59 µM]
Cc1ccc(NC(=S)N2CCn3cccc3C2c2cccnc2)cc1 (stereo not given),-7%,?,?,-9%,45µM*
Cc1ccc2c(C)c(C(=O)N(Cc3ccc(N(C)C)cc3)Cc3ccco3)oc2c1C,-25%,18µM*,10µM*,.,11µM*
O=C(Nc1ccc(OC(F)(F)F)cc1)c1ccc2nc[nH]c2c1,24%,-13%,-38%,1%,50µM*
COC(=O)c1cc2occc2n1CC(=O)Nc1ccc(N(C)C)cc1,14%,-23%,-35%,.,?
CCCN(CC(=O)Nc1cc(Cl)ccc1Cl)C(=O)c1ccccc1SCC(=O)N1CCCC1,21%,-16%,1%,3%,-4%
CCCCOC(=O)Cn1c(=O)oc2ccc(C)cc21,51%,5%,18%,18%,11%[59 µM]
O=c1c2ccccc2cnn1Cc1n[nH]c(=S)n1-c1ccccc1Cl,40%,32µM*,-29%,6%,4.5µM*
SMILES,HP1b binding inh,JMJD2A Tudor,BAZ2B block,L3MBTL1 inh,G9a inh
COC(=O)CSc1ccc2nnc(-c3ccc(F)cc3)n2n1,23%,7%,-2%,-6%,79µM*
O=C(OCC#CCSc1nnc(-c2cccc3ccccc23)o1)C1CCC1,.,101%,.,.,.
N#Cc1cn(CCOc2ccccc2F)c2ccccc12,118%,34%[57.1 µM],52%,38%,90%[59 µM]
C=CCn1c(Cc2nc3ccc(Cl)cc3[nH]2)n[nH]c1=S,6%,?,?,.,?
Cc1ccn2c(=O)c(C(=O)NCCc3ccc(S(N)(=O)=O)cc3)c(O)nc2c1,25%,-18%,1%,.,-43%[59 µM]
Cc1ccc(C(=O)Nc2ccc3c(c2)ncn3C)cc1,38%,0%,8%,.,6%[12.7 µM]
CCC/C=C1\CCCOC(C(=O)NCc2ccccc2)(C(F)(F)F)C1 (stereo not given),6%,-3%,.,.,.
CN(C)S(=O)(=O)c1ccc(C(=O)NCc2ccccc2)cc1,16%,3%,.,4%,-5%[59 µM]
CC(C)CN1CCC(=O)N([C@H](COc2ccccc2)c2ccccc2)CC1,30%,-13%,-28%,4%,-13%
Cc1ccc(C(C)C)c(OCC(=O)Nc2c(C(=O)c3ccccc3)oc3ccccc23)c1,80%,19%,3%,.,-9%[59 µM]
CCn1c(=O)n(CC)c2cc(N3CCCC3)c(NC(=O)c3ccccc3OC)cc21,?,?,45µM*,.,35µM*
CN(C)c1ccc(C(=O)C(=O)c2ccccc2)cc1,5%,?,?,.,?
CC(=O)Nc1ccc(S(=O)(=O)N2CCC(n3c(C)nc4cccnc43)CC2)cc1,15%,-12%,-6%,.,7%[59 µM]
COc1ccc(C(=O)N/N=C/c2ccc(N3CCOCC3)o2)cc1OC,-7%,-36%,-28%,.,8.9µM*
O=c1ccc2cc(S(=O)(=O)N3CCOCC3)ccc2o1,12%,0%,-12%,-3%,4%[59 µM]
Cc1ccc(S(=O)(=O)N2CC=C(C(=O)NCCC(C)C)CC2)cc1,-3%,-7%,-3%,.,6%
CC1=C(C(=O)Nc2ccccc2)C(c2ccncc2)C(C#N)=C(SCC(=O)NC(C)C)N1 (stereo not given),33%,-7%,6%,41%,11µM*
C=CCc1cc(OC)ccc1OCCCCn1cncn1,?,5.6µM*,50µM*,-7%,28µM*
O=Cc1ccc(OCCOc2ccc([N+](=O)[O-])cc2)cc1,25%,?,1%,.,19%
Cc1ccc(-c2cc(-c3ccccc3Cl)c(C#N)c(N)n2)o1,?,?,?,16%,?
COc1ccc(OC)c(NC(=O)Nc2cccc(OCc3cc(=O)n4cc(C)ccc4n3)c2)c1,17%[57 µM],-2%,0%,.,1%[59 µM]
CCOC(=O)c1cccc(NS(=O)(=O)c2ccc(-c3cnc(C4CC4)o3)cc2)c1,27%,-16%,-17%,.,-2%[12.7 µM]
CCOC(=O)C1=C(CSc2nc(CC)c(C)cc2C#N)OC(N)=C(C#N)C1c1ccccc1 (stereo not given),11%,?,?,.,40µM*
O=C(NCc1ccc2c(c1)OCO2)c1ccc2c(c1)N(Cc1cccc(Cl)c1)C(=O)c1ccccc1S2=O (stereo not given),23%,-4%,0%,.,4%[59 µM]
OC(CNCc1ccccn1)c1ccccc1 (stereo not given),60%,-7%[57.1 µM],22µM*,-4%,?

# High-throughput results deposited in PubChem by National Center for Advancing Translational Sciences (NCATS).
